About 83,000 compounds went through this panel and 20% of them were active in at least one assay; those are over-represented in the sample as a whole.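 Growth was measured after 48 h exposure to one concentration of compound in 96-well plates. Values under 10 count as active.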 Unmarked numbers belong to inactive results. Active and inactive are the calls of the source.
System: SK-MEL-2 melanoma
Experiment: NCI-60 one-dose screen, 48 h (100 = growth as untreated, 0 = no growth, -100 = all killed)
Conditions: 10 µM unless noted
Experimental: Growth inhibition of the SK-MEL-2 human tumor cell line is measured as a screen for anti-cancer activity. Cells are grown in 96 well plates and exposed to the test compound for 48 hours. Compounds are tested at a single concentration, which is 10^-5 M for most compounds. The reported endpoint is percent growth (GI% or GIPRCNT), where numbers from 0 - 100% represent growth inhibition, and numbers from -100% - 0 represent cell death. For example, a value of 40 represents 60% growth inhibition. A value of 0 means no net growth occurred over the course of the experiment. A value of -40 indicates 40% of cells at the beginning of the experiment died by the end of the experiment. A value of -100 means all cells are dead at the end of the experiment.
NCI-60 Human Tumor Cell Lines Screen was performed using the standard one-dose NCI protocol, which is described in more detail at https://dtp.cancer.gov/discovery_development/nci-60/default.htm.
Compounds with GIPRCNT values below 10 were considered active. Activity score was based on GIPRCNT using the following formula: […]
Score is 0 for GIPRCNT values of 100 or above, 50 for GIPRCNT values of 0, and 100 for GIPRCNT values of -100.

SMILES	growth
CN(C)c1ccc(/C=C2\C=C(c3nc4ccccc4s3)OC2=O)cc1	107%
C#Cc1cccc(NC(=O)C2CCCCN2C(=O)CCl)c1 (stereo not given)	-51.7% [8.25 µM] (active)
CN1CCN(c2ccc(NC3=CC(=O)c4ncncc4C3=O)cc2)CC1	-54% (active)
CSc1nc(-c2ccco2)c(C#N)c(=O)n1C	94.3%
Cc1c(C(C)(C)O)cn2ncnc(Oc3ccc(NC(=O)Nc4ccc(Cl)c(C(F)(F)F)c4)c(F)c3)c12	94.7%
CN(C)/C(N)=N/N=C(\c1ccccc1)c1ccccn1	106%
COC(=O)[C@]1(C)CCC[C@]2(C)[C@H]3C[C@@H]4[C@H]5[C@@H]6CC/C(=N\OCC/C(N)=N/O)[C@H]5[C@@]3(CC[C@H]21)CC4(C(C)C)O6	85.8%
N=C(N)c1ccc(-c2ccc(-c3cc(Cl)cc(Cl)c3)s2)s1	83.4%
Cc1[nH]n(-c2cccc(Cl)c2)c(=O)c1/C=C1\C=c2ccccc2=CC1=O	38.1%
N#Cc1c(-c2cccc(Cl)c2)cc(-c2cccnc2)[nH]c1=O	79.7%
CCOC(=O)/C=C1\S/C(=N\Nc2cc(=O)[nH]c3ccc(Br)cc23)N(c2ccccc2)C1=O	99.3%
CCOc1ccc(/C=C/C(=O)c2cccc(OCCCOc3cccc(C(=O)/C=C/c4ccc(OCC)cc4)c3)c2)cc1	106%
CCOC(=O)C1=C(c2ccccc2)N=C2N(c3ccccc3)N=C(C(C)=O)N2C1c1ccc(F)cc1 (stereo not given)	112%
Fc1cc2[nH]ncc2c2c3c(c(-c4cn[nH]c4C(F)(F)F)nc12)CCCC3	-22.1% (active)
Cc1cccc(NC(=O)Cn2cc(CN3CCN(c4ccnc5cc(Cl)ccc45)CC3)nn2)c1	108%
Cc1nc2sc(C(=O)Nc3cccc(Cl)c3C)c(N)c2cc1C(=O)/C=C/c1ccccc1	33.8%
NCCCNc1nc2ccccc2c2c(=O)c3cc(Cl)ccc3sc12	41%
O=c1oc2c(cnc3ccccc32)cc1-c1cccc(Cl)c1	118%
CCCCCc1ccc(S(=O)(=O)Nc2cc(-c3csc(NC(C)=O)n3)ccc2N2CCN(C)CC2)cc1	81.3%
N#C/C(=C\c1ccc(-c2cccc(Cl)c2)o1)C(=O)Nc1ncc(Cc2ccc(Cl)cc2)s1	97.2%

SMILES	growth
O=c1ccc2ccc(OCCN3CCCCC3)cc2o1	101%
CCOC(=O)NCCCC(=O)NCCc1ccccc1	110%
Cn1cc(-c2nonc2-c2c[nH]c3ccccc23)c2cc(Br)ccc21	41%
O=C(Cn1nc(-c2cccc3ccccc23)ccc1=O)NCc1cccc(Cl)c1	59.2% [50 µM]
Nc1nc(C(=O)N/N=C/c2ccc(F)cc2)nn1-c1ccc(S(N)(=O)=O)cc1	104%
O=C(c1cccc(N2CCOCC2)n1)c1c[nH]c2ccccc12	103%
CN1CCOCCN(C)Cc2ccc3ccc(cc3c2)CN(C)CCOCCN(C)Cc2ccc3ccc(cc3c2)C1	114%
COc1ccc2[nH]cc(-c3nonc3-c3c[nH]c4ccc(Br)cc34)c2c1	73.1%
O=C1NC(=O)C(c2coc3cc(Br)ccc23)=C1c1c[nH]c2ccccc12	34.1%
COc1ccc(C2CC(c3ccccc3)=NN2C(=O)c2cc(OC)c(OC)c(OC)c2)cc1O (stereo not given)	76.5%
COC(=O)c1sccc1-c1cc(O)c(C(=O)Nc2ccccc2)s1	104%
O=S(=O)(NCCNc1nccc(-c2c(-c3ccc(F)c(O)c3)nc3sccn23)n1)c1ccc(Cl)cc1	-31.6% (active)
CC[C@@H](C(=O)[C@@H](C)[C@@H](O)[C@H](C)[C@@H]1O[C@@H]([C@@H](CC)C(=O)ONC(=O)c2ccccc2O)CC[C@@H]1C)C1O[C@]2(C=CC(=O)[C@]3(CC[C@@](C)([C@H]4CC[C@](O)(CC)[C@H](C)O4)O3)O2)[C@H](C)C[C@@H]1C (stereo not given in full)	76.9%
O=C(Nc1cccnc1Nc1ccccc1)c1cn(Cc2cccc(Oc3ccccc3)c2)nn1	75.6%
CNC(=O)NCC1OC(n2cnc3c(NC(=O)Nc4ccccc4)ncnc32)C2OC(=O)CC12 (stereo not given)	70%
CCCC(O)Cn1ncc(C(=O)OCC)c1NC(=O)NCc1cccc(C(F)(F)F)c1 (stereo not given)	73.4%
COc1ccc(CNc2ccc3nc(NC(=O)CN4CCCCCC4)sc3c2)cc1	85.4%
O=C(/C=C/c1ccccc1)c1ccc(-n2cc(CN3CCN(c4cc5c(cc4F)c(=O)c(C(=O)O)cn5C4CC4)CC3)nn2)cc1	96.8%
COc1ccc(Nc2ncc(I)c(NCCCNC(=O)C3CCC3)n2)cc1	35.5%
Cc1cc(=O)n(C(=S)Nc2ccc(Cl)cc2)c2cc(O)ccc12	104%

— PubChem BioAssay (NCI)
